Structures are written as SMILES. ± gives the standard deviation of the averaged measurements.

The subject of the assay is CHON-002. As to the kind of experiment: nucleolar normality score relative to DMSO (fraction of DMSO control); RPE1 is a non-cancer human cell line; higher = more normal nucleoli (less nucleolar stress). How it is done: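 Selected screen hits were validated in hTERT lines (BJ5TA, CHON-002, RPE1) and cancer lines (DLD1, HCT116). Cells were immunostained for nucleolin and UBF and the nucleolar normality score was measured per field of view, with 4 fields per drug. Scores are normalized to each cell line's own DMSO control. Dose and time are not stated for this panel.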
Regarding `CC[C@@]1(O)C(=O)OCc2c1cc1n(c2=O)Cc2cc3ccccc3nc2-1` [Camptothecin], the nucleolar normality score is 0.38 ± 0.047.

Values taken from the supplement of paper PMC10723795.
